The list is not random: actives were taken first. Their share in the collection is about 21%.
CHX counter = Cycloheximide Counterscreen for Small Molecule Inhibitors of Shiga Toxin | cell reporter, cycloheximide protein synthesis inhibition counterscreen | max response, % | 300,000 tested, 12% active; in the data active = max response mostly above about 13%, no sharp cut-off; inactive = mostly below about 14%; note: read at 38.3 µM for the half of the compounds with a filed dose
Pf growth 48h = Primary qHTS for delayed death inhibitors of the malarial parasite plastid, 48 hour incubation; 310,000 tested, 5.9% active; P. falciparum luciferase growth in erythrocytes, 48 h; AID 504832, 2011; Potency, µM (top dose mostly 28.7 µM), hits mostly inhibitors
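Luciferase-expressing P. falciparum in infected erythrocytes (2% hematocrit, 0.1% parasitemia final) in RPMI 1640/0.5% Albumax were exposed to compound for 48 hours at 37 C, 5% CO2; growth read as luminescence.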
Pf growth 96h = Primary qHTS for delayed death inhibitors of the malarial parasite plastid, 96 hour incubation; P. falciparum luciferase reporter growth, 96 h; Potency, µM (top dose mostly 28.7 µM), hits mostly inhibitors; 320,000 tested, 6.9% active; AID 504834, 2011
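Cell-based qHTS: luciferase-tagged P. falciparum in erythrocytes (2% hematocrit, 0.05% parasitemia final) incubated with compounds for 96 hours, 37 C, 5% CO2; luciferase detection reagent then added and luminescence measured.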
Shiga toxin inh = A qHTS for Small Molecule Inhibitors of Shiga Toxin. inhibition, % at 38.7 µM. Vero cells, Shiga toxin protein synthesis inhibition reporter. 290,000 tested, 9.2% active; in the data active = inhibition mostly above about 28%, no sharp cut-off; inactive = mostly below about 43%
Each line names hits and unclear results; the compound was inactive in the other large screens. Unless noted, calls come from the whole dose curve; as a rule, active = well fitted inhibition curve with a large enough effect; inconclusive = small, poorly fitted or top-dose-only effect, or another doubt; inactive = no such curve, though single readings can be large or run the other way.

CCOc1ccc(NC(=O)CCCn2nc(C)c3c(C)n(-c4ccccc4)nc3c2=O)cc1	Pf growth 48h inconclusive, Pf growth 96h 12µM
CCCCSc1nnc(CNC(=O)C23CC4CC(CC(C4)C2)C3)n1Cc1ccccc1	Pf growth 48h 13.1µM, Pf growth 96h inconclusive
CCCCNC(=O)C1CCN(Cc2ccc(OCc3ccccc3)cc2)CC1	CHX counter 26, Pf growth 96h inconclusive, Shiga toxin inh 63
CSCCC(NC(=O)COc1ccccc1)C(=O)N1CCCC(C(F)(F)F)C1 (stereo unspecified)	Pf growth 48h inconclusive (no result: CHX counter, Shiga toxin inh)
COc1ccc(-c2cnn3c4c(c(C)nc23)CCN4C(C)C)cc1OC	CHX counter 27, Shiga toxin inh 47
O=C(COc1ccc2c(-c3ccccc3)cc(=O)oc2c1)NC1CCS(=O)(=O)C1 (stereo unspecified)	none (no result: CHX counter, Shiga toxin inh)
Cc1ccc(-c2onc(C)c2C)cc1S(=O)(=O)N1CC(C)Oc2ccccc21 (stereo unspecified)	Pf growth 48h 15µM
CC(C)C1=CC2=CC[C@@H]3[C@](C)(CCC[C@@]3(C)C(=O)O)[C@H]2CC1	Pf growth 96h inconclusive (no result: CHX counter, Shiga toxin inh)
O=C(Nc1nnc(C2CC2)s1)c1ccco1	CHX counter 29, Shiga toxin inh 107
CCCCn1c(CNC(=O)C23CC4CC(CC(C4)C2)C3)nnc1SCC(=O)Nc1nnc(C)s1	none
Cc1nc2cc(NC(=O)COc3ccc(C#N)cc3)ccc2n1-c1ccccc1	Pf growth 96h inconclusive
COc1ccccc1-c1ccc(SCc2ccc(F)cc2)nn1	CHX counter 39.4, Shiga toxin inh 64.5
O=C(O)CN1C(=O)/C(=C/c2ccc(SCc3ccccc3)o2)SC1=S	none
O=C1C(Cl)=C(N2CCC(C(=O)O)CC2)C(=O)c2ccccc21	Pf growth 48h 12µM, Pf growth 96h 12µM
CCCCCN1CC(O)=C(c2nc3ccccc3[nH]2)C1=N	CHX counter 35.9
Cc1cc(OC(C)C(=O)NCCCn2ccnc2)c2c(C)c(C)c(=O)oc2c1 (stereo unspecified)	Pf growth 48h inconclusive, Pf growth 96h inconclusive
Cc1ccnc(NC(=O)Nc2ccc(Br)cc2Cl)c1	CHX counter 47, Shiga toxin inh 91
CCOC(=O)N1CCN(C(=O)CN(C)S(=O)(=O)c2ccc(Cl)cc2)CC1	Pf growth 96h inconclusive
O=C(c1cc(COc2ccc(F)cc2Cl)on1)N(CCO)Cc1cccs1	CHX counter 19.9
Cc1cc(C(=O)N2CCN(S(=O)(=O)c3ccc(C)c(C)c3)CC2)no1	none (no result: CHX counter, Shiga toxin inh)
CC(=O)Nc1ccc(CNc2ncnc3ccc(-c4c(C)noc4C)cc23)cc1	Pf growth 48h inconclusive, Pf growth 96h inconclusive
O=C(CN1C(=O)S/C(=C\c2ccc(F)cc2)C1=O)Nc1cccc(S(=O)(=O)NCc2ccco2)c1	CHX counter 66.9, Pf growth 48h inconclusive, Pf growth 96h inconclusive, Shiga toxin inh 138.0
O=C(CCSc1ccc(Cl)cc1)NCc1ccccn1	CHX counter 13
FC(F)(F)c1cccc(NC(=S)NNC(=S)Nc2cccc(C(F)(F)F)c2)c1	Pf growth 48h inconclusive, Pf growth 96h inconclusive
O=C(NCc1ccccn1)Nc1ccccc1C(F)(F)F	CHX counter 15
COc1ccc(C2C=C(c3ccc(C)c(C)c3)Nc3ncnn32)c(OC)c1OC (stereo unspecified)	Pf growth 96h 9.28µM (no result: Pf growth 48h)
O=C(N/N=C\c1cn[nH]c1-c1ccccc1)c1cccnc1	none (no result: Pf growth 96h)
CCOc1ccccc1N1CC(C(=O)Nc2cc(Cl)ccc2C)CC1=O (stereo unspecified)	none
COc1ccccc1NC(=O)Nc1ccc2c(c1)nc(C)n2C	CHX counter 28
Cc1ccc(NC(=O)C(=O)NC2CCCCC2)cc1	CHX counter 12 (no result: Pf growth 48h)
Cc1ccc(C(=O)NN(CCC(=O)NC(C)(C)C)C2=NS(=O)(=O)c3ccccc32)cc1	Pf growth 96h 5.86µM
COCCNC(=O)/C(C#N)=C/c1c(N2CCN(C)CC2)nc2ccccn2c1=O	none
CC(=O)Nc1cccc(C(=O)NNC(=O)c2n[nH]c(=O)c3ccccc23)c1	none (no result: CHX counter, Shiga toxin inh)
CCN(CC)C(=O)C1CCN(Cc2ccc(OCc3ccccc3)cc2)CC1	Pf growth 96h inconclusive
O=C(Cc1ccccc1)Oc1coc(CSc2ncccn2)cc1=O	none
CCOC(=O)c1c(C)oc2c1c(C(c1cccnc1)N1CCCCC1)c(O)c1ccccc12 (stereo unspecified)	CHX counter 57.1, Pf growth 48h inconclusive, Shiga toxin inh 95.0 (no result: Pf growth 96h)
Cc1ccc(OCCC(=O)OCC(=O)Nc2cc(S(=O)(=O)N(C)C)ccc2C)cc1	none
CCOC(=O)c1cc(-c2ccco2)nn1-c1ccc(C)cc1	none
COc1cc(Cl)ccc1OCc1cc(C(=O)N2C[C@@H]3CCC[C@H]2C3)no1	CHX counter 60, Shiga toxin inh 145
Cc1ccc(S(=O)(=O)N2CCOCC2)cc1C(=O)Nc1cc(Cl)ccc1N1CCOCC1	Pf growth 48h 4.65µM, Pf growth 96h inconclusive (no result: CHX counter, Shiga toxin inh)
COc1ccc(CC(=O)NCc2ccccn2)cc1OC	Pf growth 48h 10µM, Pf growth 96h 4.7µM
COCCN(C(=S)Nc1cccc(OC)c1)C1CCN(C(C)C)CC1	Pf growth 96h 13µM
O=C(Nc1ccccc1)Nc1ncc([N+](=O)[O-])s1	CHX counter 35.0, Shiga toxin inh 76.8
CCCN(C(=O)COC(=O)Cn1c(=O)oc2ccccc21)c1c(N)n(Cc2ccccc2)c(=O)[nH]c1=O	none (no result: CHX counter, Shiga toxin inh)
O=C(/C=C/c1ccc(S(=O)(=O)N2CCOCC2)cc1)NCCc1ccc(C(F)(F)F)cc1	Pf growth 48h 11.7µM, Pf growth 96h 6.57µM (no result: CHX counter, Shiga toxin inh)
Oc1ccc(/C=N/Nc2ncnc3nc[nH]c23)cc1	CHX counter 35
COC(=O)C1CCCN1C(=O)C12CC3CC(CC(C3)C1)C2 (stereo unspecified)	Pf growth 96h inconclusive
O=c1c2ccc(Cl)cc2nc2n1CC/C2=C\c1cccc(O)c1	Pf growth 48h 13.1µM, Pf growth 96h inconclusive
Cc1oc(-c2ccc3ccccc3c2)nc1CN(C)C(C)c1ccncn1 (stereo unspecified)	none
CC1(C)Cc2c(c(N3CCOCC3)nc3snc(Br)c23)CO1	Pf growth 48h 0.52µM, Pf growth 96h 0.66µM
Cc1cc(C(=O)COC(=O)c2ccc3c(c2)OCO3)c(C)n1Cc1cccs1	CHX counter 54.2, Shiga toxin inh 127.9
COc1ccc2nc(/N=C(\N)NC(=O)C(C)(C)C)nc(C)c2c1	CHX counter 30, Pf growth 48h inconclusive, Shiga toxin inh 42
CCCCCn1cnnc1SCC(=O)c1c(N)n(C2CC2)c(=O)[nH]c1=O	none (no result: CHX counter, Shiga toxin inh)
Cc1occc1C(=O)N/N=C/C(Br)=C/c1ccccc1	CHX counter 38.9, Pf growth 96h inconclusive, Shiga toxin inh 85.5

Bioassay records as filed in PubChem.
